Data on 40 targets can be found in the supplement of paper PMC11001985.

Sequence of UniProt Q15149 (Q15149 whole entry): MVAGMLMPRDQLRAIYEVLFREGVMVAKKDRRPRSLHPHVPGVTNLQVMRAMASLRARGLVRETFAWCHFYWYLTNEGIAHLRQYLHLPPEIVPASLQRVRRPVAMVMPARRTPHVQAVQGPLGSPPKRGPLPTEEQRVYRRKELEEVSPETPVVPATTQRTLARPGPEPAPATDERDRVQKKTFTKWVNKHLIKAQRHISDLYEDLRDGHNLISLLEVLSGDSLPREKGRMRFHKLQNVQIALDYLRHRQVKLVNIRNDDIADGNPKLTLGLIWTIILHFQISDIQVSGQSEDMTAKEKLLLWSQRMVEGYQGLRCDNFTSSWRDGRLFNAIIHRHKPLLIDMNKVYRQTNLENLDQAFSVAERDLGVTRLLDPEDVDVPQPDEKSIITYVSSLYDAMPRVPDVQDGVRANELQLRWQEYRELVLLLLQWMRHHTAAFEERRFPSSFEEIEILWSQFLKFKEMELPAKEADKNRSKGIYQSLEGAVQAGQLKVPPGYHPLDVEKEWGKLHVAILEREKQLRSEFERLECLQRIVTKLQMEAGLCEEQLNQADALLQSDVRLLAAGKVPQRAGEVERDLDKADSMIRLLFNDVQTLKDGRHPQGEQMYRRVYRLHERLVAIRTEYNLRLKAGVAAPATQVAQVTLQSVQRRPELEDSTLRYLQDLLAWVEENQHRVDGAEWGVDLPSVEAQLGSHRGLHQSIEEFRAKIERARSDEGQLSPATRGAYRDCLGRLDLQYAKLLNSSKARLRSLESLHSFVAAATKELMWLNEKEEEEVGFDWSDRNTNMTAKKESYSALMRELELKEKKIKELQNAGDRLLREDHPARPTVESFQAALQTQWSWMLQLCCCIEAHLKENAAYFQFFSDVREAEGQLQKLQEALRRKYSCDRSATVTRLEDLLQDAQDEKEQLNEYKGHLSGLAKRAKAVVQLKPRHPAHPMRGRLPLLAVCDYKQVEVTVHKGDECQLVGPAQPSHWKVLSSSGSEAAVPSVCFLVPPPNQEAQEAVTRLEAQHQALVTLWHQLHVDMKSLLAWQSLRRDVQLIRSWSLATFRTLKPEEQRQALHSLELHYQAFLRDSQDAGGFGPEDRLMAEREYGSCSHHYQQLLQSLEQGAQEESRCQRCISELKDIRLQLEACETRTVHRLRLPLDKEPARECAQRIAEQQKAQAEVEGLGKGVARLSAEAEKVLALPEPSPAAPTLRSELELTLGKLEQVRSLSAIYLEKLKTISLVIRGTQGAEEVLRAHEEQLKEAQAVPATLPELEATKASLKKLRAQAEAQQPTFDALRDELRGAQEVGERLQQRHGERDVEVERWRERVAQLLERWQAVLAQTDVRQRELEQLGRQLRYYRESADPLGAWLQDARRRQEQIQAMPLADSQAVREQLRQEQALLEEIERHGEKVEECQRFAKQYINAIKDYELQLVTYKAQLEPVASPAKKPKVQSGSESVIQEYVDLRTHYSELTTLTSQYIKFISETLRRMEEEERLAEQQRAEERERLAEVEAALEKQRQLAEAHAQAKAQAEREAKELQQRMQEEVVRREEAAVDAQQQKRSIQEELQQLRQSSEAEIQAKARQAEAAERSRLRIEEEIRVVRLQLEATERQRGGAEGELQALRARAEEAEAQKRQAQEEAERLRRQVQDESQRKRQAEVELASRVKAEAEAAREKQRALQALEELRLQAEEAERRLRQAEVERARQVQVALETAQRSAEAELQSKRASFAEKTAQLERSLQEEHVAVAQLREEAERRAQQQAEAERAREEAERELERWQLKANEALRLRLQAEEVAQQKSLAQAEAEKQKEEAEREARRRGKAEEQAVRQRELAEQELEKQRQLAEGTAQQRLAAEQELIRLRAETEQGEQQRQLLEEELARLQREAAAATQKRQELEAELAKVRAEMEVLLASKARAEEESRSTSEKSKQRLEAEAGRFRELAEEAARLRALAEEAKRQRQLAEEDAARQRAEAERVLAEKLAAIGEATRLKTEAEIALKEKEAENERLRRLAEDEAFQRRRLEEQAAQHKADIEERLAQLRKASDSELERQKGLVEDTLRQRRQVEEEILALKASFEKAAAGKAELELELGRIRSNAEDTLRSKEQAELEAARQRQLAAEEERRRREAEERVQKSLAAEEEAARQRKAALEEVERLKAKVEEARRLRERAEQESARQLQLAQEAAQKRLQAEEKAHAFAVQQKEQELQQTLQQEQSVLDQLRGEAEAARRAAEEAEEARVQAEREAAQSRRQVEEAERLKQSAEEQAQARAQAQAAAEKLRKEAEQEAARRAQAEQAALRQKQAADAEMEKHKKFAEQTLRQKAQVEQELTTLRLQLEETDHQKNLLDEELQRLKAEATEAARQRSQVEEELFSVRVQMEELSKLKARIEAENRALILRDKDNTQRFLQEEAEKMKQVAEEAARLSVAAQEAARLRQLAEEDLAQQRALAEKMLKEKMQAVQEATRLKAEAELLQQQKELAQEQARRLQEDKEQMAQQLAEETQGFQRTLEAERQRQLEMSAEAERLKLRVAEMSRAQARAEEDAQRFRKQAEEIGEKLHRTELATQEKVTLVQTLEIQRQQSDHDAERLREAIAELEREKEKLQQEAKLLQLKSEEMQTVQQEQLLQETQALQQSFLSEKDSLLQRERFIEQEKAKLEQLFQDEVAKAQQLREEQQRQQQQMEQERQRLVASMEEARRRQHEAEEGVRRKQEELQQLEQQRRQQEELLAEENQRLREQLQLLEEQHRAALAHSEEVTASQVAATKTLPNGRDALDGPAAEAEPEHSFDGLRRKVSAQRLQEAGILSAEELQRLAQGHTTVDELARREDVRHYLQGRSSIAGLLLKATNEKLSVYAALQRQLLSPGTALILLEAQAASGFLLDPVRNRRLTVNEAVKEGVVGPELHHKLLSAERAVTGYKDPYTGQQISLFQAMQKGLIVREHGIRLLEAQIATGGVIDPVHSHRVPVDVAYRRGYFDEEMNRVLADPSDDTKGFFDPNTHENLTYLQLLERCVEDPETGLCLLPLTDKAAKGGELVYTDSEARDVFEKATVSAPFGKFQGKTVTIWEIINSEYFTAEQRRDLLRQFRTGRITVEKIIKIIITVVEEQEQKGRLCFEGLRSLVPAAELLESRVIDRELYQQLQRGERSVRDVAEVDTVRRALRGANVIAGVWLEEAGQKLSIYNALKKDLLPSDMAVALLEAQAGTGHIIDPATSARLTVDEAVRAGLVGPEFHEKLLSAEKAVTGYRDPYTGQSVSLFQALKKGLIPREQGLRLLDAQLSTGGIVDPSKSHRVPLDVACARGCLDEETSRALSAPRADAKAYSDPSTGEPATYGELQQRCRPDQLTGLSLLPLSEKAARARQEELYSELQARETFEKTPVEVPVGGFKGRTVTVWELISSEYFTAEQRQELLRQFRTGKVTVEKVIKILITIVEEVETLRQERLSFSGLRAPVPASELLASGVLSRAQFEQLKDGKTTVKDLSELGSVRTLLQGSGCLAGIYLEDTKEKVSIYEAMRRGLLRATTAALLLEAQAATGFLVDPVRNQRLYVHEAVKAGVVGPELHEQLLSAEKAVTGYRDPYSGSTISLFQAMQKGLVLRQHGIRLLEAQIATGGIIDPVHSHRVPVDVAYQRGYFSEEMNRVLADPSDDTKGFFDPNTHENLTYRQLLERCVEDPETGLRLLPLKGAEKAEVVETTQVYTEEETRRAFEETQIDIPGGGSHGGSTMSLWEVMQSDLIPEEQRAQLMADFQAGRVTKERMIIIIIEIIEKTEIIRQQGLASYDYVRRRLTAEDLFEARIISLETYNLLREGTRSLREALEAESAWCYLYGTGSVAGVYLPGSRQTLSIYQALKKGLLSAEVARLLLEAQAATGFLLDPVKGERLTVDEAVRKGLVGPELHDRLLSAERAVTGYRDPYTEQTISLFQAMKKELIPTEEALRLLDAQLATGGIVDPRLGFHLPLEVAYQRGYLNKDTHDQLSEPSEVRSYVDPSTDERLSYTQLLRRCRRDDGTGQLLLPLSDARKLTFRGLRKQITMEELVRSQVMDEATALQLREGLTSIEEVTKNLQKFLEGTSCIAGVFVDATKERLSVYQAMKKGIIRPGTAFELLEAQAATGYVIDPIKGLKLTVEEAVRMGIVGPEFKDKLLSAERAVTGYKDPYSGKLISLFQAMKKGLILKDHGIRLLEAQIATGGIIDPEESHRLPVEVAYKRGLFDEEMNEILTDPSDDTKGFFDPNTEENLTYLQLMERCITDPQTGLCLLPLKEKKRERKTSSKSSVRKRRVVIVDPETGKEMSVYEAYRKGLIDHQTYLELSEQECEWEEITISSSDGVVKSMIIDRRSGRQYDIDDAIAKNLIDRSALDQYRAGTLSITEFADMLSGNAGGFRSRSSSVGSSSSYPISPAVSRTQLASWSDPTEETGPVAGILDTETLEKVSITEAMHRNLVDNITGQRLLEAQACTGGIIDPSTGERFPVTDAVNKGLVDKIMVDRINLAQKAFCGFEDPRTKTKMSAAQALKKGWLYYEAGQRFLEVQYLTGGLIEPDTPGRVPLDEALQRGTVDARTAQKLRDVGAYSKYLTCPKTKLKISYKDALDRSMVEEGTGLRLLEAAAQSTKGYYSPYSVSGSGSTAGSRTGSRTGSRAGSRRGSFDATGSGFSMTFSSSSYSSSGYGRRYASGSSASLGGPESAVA
Sequence of UniProt P05783 (P05783 whole entry): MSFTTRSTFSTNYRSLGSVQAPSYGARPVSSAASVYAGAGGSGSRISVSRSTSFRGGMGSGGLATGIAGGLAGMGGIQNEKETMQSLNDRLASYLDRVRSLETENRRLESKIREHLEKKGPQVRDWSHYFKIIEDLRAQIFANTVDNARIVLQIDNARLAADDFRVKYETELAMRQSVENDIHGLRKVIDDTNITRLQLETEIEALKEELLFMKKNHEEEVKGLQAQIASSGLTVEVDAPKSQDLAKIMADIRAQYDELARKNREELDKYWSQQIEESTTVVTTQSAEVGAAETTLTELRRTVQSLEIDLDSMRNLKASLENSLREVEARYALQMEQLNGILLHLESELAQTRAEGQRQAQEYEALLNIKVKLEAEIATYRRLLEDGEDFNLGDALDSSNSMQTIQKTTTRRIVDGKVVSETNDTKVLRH

Compound in the experiment: C#CCNC(=O)CCSSCCC(=O)NCCc1ccc(C=O)c(C=O)c1
The experiment can be described thus: lysine labeling ratio R10:1 (500 µM / 50 µM probe), SILAC-ABPP in living cells; higher = lower intrinsic lysine reactivity toward the probe, active = 2 or less. Particulars: HeLa; probe concentrations 500 vs 50 µM. The procedure, abridged: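 R, given per lysine, is the filtered median high-probe/low-probe MS1 peptide ratio, with the median then taken across forward and reverse replicates. Cells were living SILAC light and heavy HeLa cells in PBS at room temperature, labelled with 50 µM or 500 µM of an alkyne-tagged, disulfide-linked lysine probe. The ceiling applied is 20.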
Regarding “HSPA8 (lysine site: K531) (UniProt P11142)”, the “lysine labeling ratio R10:1” value was 3.46 (inactive).
Consider “IGF1R (lysine site: K887) (UniProt P08069)”, for which the “lysine labeling ratio R10:1” value is 3.44 (inactive).
As for UniProt Q15286 (lysine site: K121), the “lysine labeling ratio R10:1” value was 0.72 (active).
On to “NRP1 (lysine site: K407) (UniProt O14786)”, for which the “lysine labeling ratio R10:1” value is 3.76 (inactive).
In the case of “LAMB1 (lysine site: K215) (UniProt P07942)”, the “lysine labeling ratio R10:1” value is 2.29 (inactive).
The result for UniProt Q8WXI7 (lysine site: K13985) reads 7.69 (inactive); that for “LNPEP (lysine site: K726) (UniProt Q9UIQ6)”, 0.91 (active); that for “SSBP1 (lysine site: K81) (UniProt Q04837)”, 4.93 (inactive).
For the target UniProt Q9BZM4 (lysine site: K148), the “lysine labeling ratio R10:1” value is 2.1 (inactive).
As for UniProt Q99623 (lysine site: K262), the “lysine labeling ratio R10:1” value was 3.03 (inactive).
In the case of “KRT18 (lysine site: K119) (UniProt P05783)” it was 6.22 (inactive).
Consider “ITGAV (lysine site: K533) (UniProt P06756)”, for which the “lysine labeling ratio R10:1” value is 1.58 (active).
For the target “SDC2 (lysine site: K134) (UniProt P34741)”, the “lysine labeling ratio R10:1” value is 3.52 (inactive).
In the case of “FAT4 (lysine site: K4224) (UniProt Q6V0I7)”, the “lysine labeling ratio R10:1” value is 5.49 (inactive).
On to “DCTN2 (lysine site: K175) (UniProt Q13561)”, for which the “lysine labeling ratio R10:1” value was 2.59 (inactive).
On to “EDIL3 (lysine site: K157) (UniProt O43854)”, for which the “lysine labeling ratio R10:1” value is 3.03 (inactive).
Regarding UniProt P09758 (lysine site: K231), the “lysine labeling ratio R10:1” value was 4.22 (inactive).
On to UniProt Q96TA1 (lysine site: K430), for which the “lysine labeling ratio R10:1” value is 1.69 (active).
In the case of “CACNA2D1 (lysine site: K106) (UniProt P54289)” it was 3.84 (inactive).
Take “FLNA (lysine site: K2417) (UniProt P21333)”: the “lysine labeling ratio R10:1” value is 4.07 (inactive).
In the case of “SLC25A1 (lysine site: K160) (UniProt P53007)”, the “lysine labeling ratio R10:1” value is 2.79 (inactive).
In the case of UniProt Q15149 (lysine site: K3476) it was 1.8 (active).
The result for “PLOD2 (lysine site: K486) (UniProt O00469)” reads 2.27 (inactive); that for “RAB13 (lysine site: K107) (UniProt P51153)”, 0.523 (active); that for “ALCAM (lysine site: K75) (UniProt Q13740)”, 9.89 (inactive).
“GPC1 (lysine site: K347) (UniProt P35052)”: the “lysine labeling ratio R10:1” value is 4.46 (inactive).
“SCFD1 (lysine site: K572) (UniProt Q8WVM8)”: the “lysine labeling ratio R10:1” value is 2.58 (inactive).
As for UniProt Q4KMG0 (lysine site: K149), the “lysine labeling ratio R10:1” value is 1.47 (active).
As for “EZR (lysine site: K523) (UniProt P15311)”, the “lysine labeling ratio R10:1” value is 1.87 (active).
For “HSP90B1 (lysine site: K683) (UniProt P14625)”, the “lysine labeling ratio R10:1” value was 4.36 (inactive).
In the case of “VAPA (lysine site: K174) (UniProt Q9P0L0)” it was 1.89 (active); in that of “HNRNPC (lysine site: K176) (UniProt P07910)”, 3.1 (inactive); in that of “L1CAM (lysine site: K378) (UniProt P32004)”, 14 (inactive).
For “SLC39A6 (lysine site: K143) (UniProt Q13433)”, the “lysine labeling ratio R10:1” value was 4.18 (inactive).
Consider UniProt P62851 (lysine site: K114), for which the “lysine labeling ratio R10:1” value is 2.69 (inactive).
In the case of “SPTAN1 (lysine site: K2184) (UniProt Q13813)” it was 5.14 (inactive).
On to “KRT18 (lysine site: K426) (UniProt P05783)”, for which the “lysine labeling ratio R10:1” value was 9.55 (inactive).
For UniProt Q15149 (lysine site: K597), the “lysine labeling ratio R10:1” value was 3.48 (inactive).
As to “RPS19 (lysine site: K43) (UniProt P39019)”, the “lysine labeling ratio R10:1” value is 0.56 (active).
Turning to UniProt Q14964 (lysine site: K63), the “lysine labeling ratio R10:1” value was 2.17 (inactive).
